Experimental data as given in ChEMBL document CHEMBL4513149, “CO-ADD screening of MMV (CH) - MMV compounds” (2021).
Entries with a potency or affinity are not part of this list.

System: Candida albicans
Conditions: 20 µM

SMILES | Inhibition [%]
CCOc1ccccc1NC(C)C(=O)Nc1cc(C(F)(F)F)ccc1N1CCOCC1 (configuration not stated) | 4.33
CC(C)(C(=O)Nc1ccc(F)cc1)n1cc(-c2ccccc2F)cn1 | 7.41
O=C(CCC1CCCCC1)Nc1cccc(-c2nnc(-c3ccco3)o2)c1 | 5.6
Cl.NCC(c1cccs1)S(=O)(=O)c1ccccc1 (configuration not stated) | 3.86
CNc1nnc(Sc2cnn(-c3ccccc3)c(=O)c2Cl)s1 | 4.99
O=C(NCc1nnc2n1CCCCC2)c1ccc(-c2ccc(F)cc2)o1 | 3.81
c1cc(C2=NCCN2)cc(-c2cc(-c3ccc(C4=NCCN4)cc3)no2)c1 | 2.32
C[C@H](c1ccc2c(c1)CCCC2)N(C)c1ncc2c(N)nc(N)nc2n1 | 3.88
COc1ccc(S(=O)(=O)Nc2ccc(CN3CCN(C(=O)c4cccc(C#N)c4)CC3)cc2)cc1 | 1.12
COc1ccc(CCN2CCC(NCc3cccc(N(C)C)c3)CC2)cc1 | 3.48
CN(C(=O)c1cc2c(-c3cncnc3)cccc2[nH]1)c1ccccc1 | 6.97
CN1CCN(c2cc(-c3ccc(F)cc3)nc(-c3ccncc3)n2)CC1 | 3.25
O=C(NCCc1ccccc1)c1cc(-c2cccnc2)cnc1NCC1CC1 | 6.13
Cc1nn(C(=O)Nc2cccc(C(F)(F)F)c2)c(C)c1Sc1ncccn1 | 2.23
COC(=O)c1c(NC(=O)c2c(F)c(F)c(F)c(F)c2F)sc2c1CCCCC2 | 6.8
CC1CCCCN1C(=O)NCCc1coc(-c2ccc(F)cc2)n1 (configuration not stated) | 3.66
COc1ccc2nc(C)cc(OCC(=O)Nc3ccccc3OC)c2c1 | 0.63
c1coc(CNc2nc(N3CCCCC3)nc3ccccc23)c1 | 4.06

SMILES | Inhibition [%]
O=C(c1ccc(F)cc1)N(CCNc1ccccc1)c1ccccc1 | 5.49
CCC(Sc1nc2ccccc2o1)C(=O)Nc1nccs1 (configuration not stated) | 9.07
CCc1ccc([C@@H]2C[C@H](C(F)(F)F)n3ncc(C(=O)NCc4ccc(OC)cc4)c3N2)cc1 | 5.42
COc1ccc(Oc2ccc([C@@H](C)N(C)c3ncc4c(N)nc(N)nc4n3)cc2)cc1 | 5.99
CC(C)(C)OC(=O)N1CCC(Cn2nc(-c3cnc4ccccc4c3)c3c(N)ncnc32)CC1 | 2.29
Nc1nc(N)c2c3c(sc2n1)CN(Cc1ccccc1)CC3 | 2.79
O=C(NC1CCN(c2ccnc3ccccc23)C1)c1cccc(C(F)(F)F)c1 (configuration not stated) | 3.54
Cl.O[C@@H](c1cc(C(F)(F)F)nc2c(C(F)(F)F)cccc12)[C@H]1CCCCN1 | 6.48
Cc1cc(NCC(C)C)c2[nH]nc(-c3ccccc3)c2n1 | 0.11
Cc1ncc(-c2ccnc(Nc3ccc(S(C)(=O)=O)cc3)n2)n1C(C)C [AZD-5438] | 6.64
CCCCc1ccc(NC(=O)Nc2ccc(O[C@H]3CCCC[C@@H]3N(C)c3ccccc3)c(F)c2)cc1 | 1.16
Cc1ccc(NC(=O)c2nc[nH]c2C(=O)Nc2nc3ccccc3[nH]2)c(C)c1 | 23.3
CN1CCC(NCc2cccc(-c3ccc(S(=O)(=O)NCc4ccccc4)cc3)c2)CC1 | 3.63
COc1ccc(OC(C)C(=O)Nc2ccc(Cl)cc2C)cc1 (configuration not stated) | 7.33
CN1CCN(c2nccc3nc(-c4ccc(F)c(F)c4)[nH]c23)CC1 | 1.66
CC(C)(C)OC(=O)N1CCN(c2cc(-c3ccc(Oc4ccccc4)cc3)n[nH]2)CC1 | 5.58
COc1cc(Br)cc2cc(C(=O)Nc3cccc(C(F)(F)F)c3)c(=O)oc12 | 3.09
CCN(CC)CCCN1CCN(C(=O)c2cccc(-c3noc(C(F)(F)F)n3)c2)CC1 | 1.48

System: Cryptococcus neoformans
Conditions: Concentration 20 uM; ASSAY_TEST Inhibition of Fungal Growth; detection method Resazurin; Absorption (OD600-OD570); plate type 384well; NBS; CORNING #3640

SMILES | Inhibition [%]
CCOc1ccccc1NC(C)C(=O)Nc1cc(C(F)(F)F)ccc1N1CCOCC1 (configuration not stated) | -7.7
CC(C)(C(=O)Nc1ccc(F)cc1)n1cc(-c2ccccc2F)cn1 | -7.47
O=C(CCC1CCCCC1)Nc1cccc(-c2nnc(-c3ccco3)o2)c1 | -12.99
Cl.NCC(c1cccs1)S(=O)(=O)c1ccccc1 (configuration not stated) | -1.15
CNc1nnc(Sc2cnn(-c3ccccc3)c(=O)c2Cl)s1 | -9.44
O=C(NCc1nnc2n1CCCCC2)c1ccc(-c2ccc(F)cc2)o1 | 6.1
c1cc(C2=NCCN2)cc(-c2cc(-c3ccc(C4=NCCN4)cc3)no2)c1 | -10.15
C[C@H](c1ccc2c(c1)CCCC2)N(C)c1ncc2c(N)nc(N)nc2n1 | -9.74
COc1ccc(S(=O)(=O)Nc2ccc(CN3CCN(C(=O)c4cccc(C#N)c4)CC3)cc2)cc1 | -8.14
COc1ccc(CCN2CCC(NCc3cccc(N(C)C)c3)CC2)cc1 | -2.71
CN(C(=O)c1cc2c(-c3cncnc3)cccc2[nH]1)c1ccccc1 | -9.57
CN1CCN(c2cc(-c3ccc(F)cc3)nc(-c3ccncc3)n2)CC1 | -11.56
O=C(NCCc1ccccc1)c1cc(-c2cccnc2)cnc1NCC1CC1 | -7.61
Cc1nn(C(=O)Nc2cccc(C(F)(F)F)c2)c(C)c1Sc1ncccn1 | -2.75
COC(=O)c1c(NC(=O)c2c(F)c(F)c(F)c(F)c2F)sc2c1CCCCC2 | -13.49
CC1CCCCN1C(=O)NCCc1coc(-c2ccc(F)cc2)n1 (configuration not stated) | -14.62
COc1ccc2nc(C)cc(OCC(=O)Nc3ccccc3OC)c2c1 | -5.56
c1coc(CNc2nc(N3CCCCC3)nc3ccccc23)c1 | -16.26

SMILES | Inhibition [%]
O=C(c1ccc(F)cc1)N(CCNc1ccccc1)c1ccccc1 | -9.35
CCC(Sc1nc2ccccc2o1)C(=O)Nc1nccs1 (configuration not stated) | -15.51
CCc1ccc([C@@H]2C[C@H](C(F)(F)F)n3ncc(C(=O)NCc4ccc(OC)cc4)c3N2)cc1 | -1.28
COc1ccc(Oc2ccc([C@@H](C)N(C)c3ncc4c(N)nc(N)nc4n3)cc2)cc1 | -6.67
CC(C)(C)OC(=O)N1CCC(Cn2nc(-c3cnc4ccccc4c3)c3c(N)ncnc32)CC1 | -9.75
Nc1nc(N)c2c3c(sc2n1)CN(Cc1ccccc1)CC3 | -1.76
O=C(NC1CCN(c2ccnc3ccccc23)C1)c1cccc(C(F)(F)F)c1 (configuration not stated) | -3.95
Cl.O[C@@H](c1cc(C(F)(F)F)nc2c(C(F)(F)F)cccc12)[C@H]1CCCCN1 | 1.73
Cc1cc(NCC(C)C)c2[nH]nc(-c3ccccc3)c2n1 | -5.87
Cc1ncc(-c2ccnc(Nc3ccc(S(C)(=O)=O)cc3)n2)n1C(C)C [AZD-5438] | -6.72
CCCCc1ccc(NC(=O)Nc2ccc(O[C@H]3CCCC[C@@H]3N(C)c3ccccc3)c(F)c2)cc1 | -1.2
Cc1ccc(NC(=O)c2nc[nH]c2C(=O)Nc2nc3ccccc3[nH]2)c(C)c1 | -8.94
CN1CCC(NCc2cccc(-c3ccc(S(=O)(=O)NCc4ccccc4)cc3)c2)CC1 | -7.83
COc1ccc(OC(C)C(=O)Nc2ccc(Cl)cc2C)cc1 (configuration not stated) | 5.96
CN1CCN(c2nccc3nc(-c4ccc(F)c(F)c4)[nH]c23)CC1 | -6.31
CC(C)(C)OC(=O)N1CCN(c2cc(-c3ccc(Oc4ccccc4)cc3)n[nH]2)CC1 | -7.43
COc1cc(Br)cc2cc(C(=O)Nc3cccc(C(F)(F)F)c3)c(=O)oc12 | -6.76
CCN(CC)CCCN1CCN(C(=O)c2cccc(-c3noc(C(F)(F)F)n3)c2)CC1 | -3.47
